In the assay the target is POU1 (OCT1 POU domain) (human, UniProt P14859 260-458). Put plainly: EMSA-SELEX-seq; no BOB1; 20 mM Tris-HCl pH 7.6, 140 mM NaCl, 10% glycerol, 0.5 mM EDTA, 0.05% Triton X-100, 0.1 mg/mL BSA, 0.1 mg/mL poly(dI-dC), 5 mM DTT, room temperature, 20 min; high values mean tight binding. To be noted: protein: recombinant; dsDNA, one strand shown. Put shortly: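 After expression in E. coli BL21, tagged POU-domain proteins were purified under denaturing conditions and then renatured. Each binding reaction held 30 ng protein and 300 ng of a PCR-amplified double-stranded random 35-nt library in 20 μL Tris–HCl pH 7.6 binding buffer, with or without 28 ng coactivator protein, for 20 min at RT. Bands holding complexes were cut from native 6% PAGE, eluted and PCR-amplified across four rounds, and the output was Illumina-sequenced. The value given for binding preference is the share, in percent, of sequenced 8-mers fitting a motif pattern.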
Chain of POU1 (OCT1 POU domain) (P14859 260-458): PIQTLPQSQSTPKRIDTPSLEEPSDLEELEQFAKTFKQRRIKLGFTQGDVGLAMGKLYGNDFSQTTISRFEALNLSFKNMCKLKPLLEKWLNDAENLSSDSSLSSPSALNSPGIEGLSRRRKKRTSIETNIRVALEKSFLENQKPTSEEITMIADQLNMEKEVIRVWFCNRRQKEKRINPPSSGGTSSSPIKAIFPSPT
Background: In EMSA bound probe runs differently from free probe, usually more slowly.
For ACTGGAAG, the binding signal was 0.021 % of ANNNNAAN 8-mers.

As to AGACTAAC, the binding signal is 0.0153 % of ANNNNAAN 8-mers.

Regarding ATTAGAAA, the binding signal was 0.0995 % of ANNNNAAN 8-mers. For ACCGCAAC, the binding signal was 0.0114 % of ANNNNAAN 8-mers. In the case of ATTTAAAC it was 0.137 % of ANNNNAAN 8-mers; in that of AAAGTAAT, 0.103 % of ANNNNAAN 8-mers; in that of ACCCGAAC, 0.0111 % of ANNNNAAN 8-mers. With AAACAAAG, the binding signal is 0.114 % of ANNNNAAN 8-mers. As to AGTTGAAA, the binding signal is 0.0477 % of ANNNNAAN 8-mers. In the case of ATCGCAAG it was 0.0179 % of ANNNNAAN 8-mers.

As for AGCACAAC, the binding signal was 0.0114 % of ANNNNAAN 8-mers.

On to AATTGAAA, for which the binding signal was 0.113 % of ANNNNAAN 8-mers. In the case of ACCGCAAG it was 0.0114 % of ANNNNAAN 8-mers; in that of ACGCCAAG, 0.0145 % of ANNNNAAN 8-mers. In the case of ACAACAAC it was 0.0187 % of ANNNNAAN 8-mers; in that of ATCTGAAA, 0.0374 % of ANNNNAAN 8-mers; in that of AACGCAAC, 0.013 % of ANNNNAAN 8-mers.

In the case of ATCTAAAC, the binding signal is 0.0229 % of ANNNNAAN 8-mers. Take ACCGAAAC: the binding signal is 0.0107 % of ANNNNAAN 8-mers. In the case of ACAGCAAC it was 0.0153 % of ANNNNAAN 8-mers; in that of ACTCCAAA, 0.0259 % of ANNNNAAN 8-mers; in that of AACCTAAC, 0.013 % of ANNNNAAN 8-mers. Next, ATCAAAAA: 0.061 % of ANNNNAAN 8-mers; ACCACAAC: 0.0107 % of ANNNNAAN 8-mers. In the case of AAATGAAT it was 0.256 % of ANNNNAAN 8-mers; in that of AACCCAAG, 0.0111 % of ANNNNAAN 8-mers. Regarding AATGAAAC, the binding signal was 0.0461 % of ANNNNAAN 8-mers. ACCTCAAG: the binding signal was 0.0141 % of ANNNNAAN 8-mers.

As for ACCCTAAC, the binding signal was 0.0107 % of ANNNNAAN 8-mers.

Consider AGCACAAT, for which the binding signal is 0.0233 % of ANNNNAAN 8-mers. Consider ACCACAAG, for which the binding signal is 0.0114 % of ANNNNAAN 8-mers. Next, ACTGCAAC: 0.0114 % of ANNNNAAN 8-mers.

The record behind these values is PMC10812921, “Transcriptional Coactivator BOB1 (OBF1, OCA-B) Modulates the Specificity of DNA Recognition by the POU-Domain Factors OCT1 and OCT2 in a Monomeric Configuration”.
